# Bioassay records deposited in PubChem by several laboratories.
# ERa SRC1 inh – blocks coactivator binding to human estrogen receptor alpha; 1.7% of 86,000 active; AID 629; P03372; TR-FRET ER-alpha LBD / SRC-1 peptide, estradiol-bound; inhibition, % at 25.6 µM; in the data active = inhibition above about 50%;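 note: 0% = receptor plus peptide control and 100% = peptide only without receptor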
# ERb SRC1 inh – ER-beta (human) coactivator binding inhibition. Q92731. TR-FRET ER-beta LBD / SRC1-Cy5 peptide binding; receptor agonist-loaded with 1 µM estradiol. inhibition, % at 25.6 µM. 1.3% of 86,000 active. AID 633;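 active = compounds whose percent inhibition of the receptor-coactivator binding signal exceeds about 50% in the single-dose screen, limit read from the data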;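 note: 0% = receptor plus peptide wells without compound and 100% = peptide-only wells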
# Smad3 inh – blocks human Smad3 binding to FoxH1 peptide; P84022; TR-FRET Smad3/Dy647-FoxH1 peptide binding, europium anti-His; inhibition, % at 25 µM; 0.29% of 88,000 active;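 active = compounds that reduce the energy-transfer binding signal between the protein and its labelled peptide by more than half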;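 note: 0% = Smad3 plus labelled peptide maximal FRET and 100% = peptide-only background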
# Target sequence (P84022 whole entry, looked up): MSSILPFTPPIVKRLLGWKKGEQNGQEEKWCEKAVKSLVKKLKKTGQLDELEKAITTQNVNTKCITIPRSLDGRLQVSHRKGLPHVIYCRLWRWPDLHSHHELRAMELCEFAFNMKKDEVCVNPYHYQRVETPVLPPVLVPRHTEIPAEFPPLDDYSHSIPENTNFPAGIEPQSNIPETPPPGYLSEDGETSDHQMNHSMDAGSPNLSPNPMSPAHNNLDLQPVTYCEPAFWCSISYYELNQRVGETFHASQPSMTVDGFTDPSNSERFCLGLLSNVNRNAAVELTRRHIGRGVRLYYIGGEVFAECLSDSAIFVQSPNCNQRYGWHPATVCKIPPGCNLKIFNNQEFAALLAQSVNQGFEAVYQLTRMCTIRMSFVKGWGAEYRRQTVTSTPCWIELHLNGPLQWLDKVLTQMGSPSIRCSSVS
# Plk1 PBD FP – blocks phosphopeptide binding to human Plk1 polo box domain; P53350; Plk1 PBD phosphopeptide binding, fluorescence polarization; inhibition, %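 (tested at about 20 µM)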; 0.13% of 97,000 active; AID 693; in the data active = inhibition above about 34%, passing the limit was not always enough
# ERa SRC1 pot – enhances coactivator binding to human estrogen receptor alpha; coactivator binding (% of control), % at 25.6 µM; TR-FRET ERalpha-LBD/SRC-Cy5 coactivator binding, 2 h; 100 = basal binding, no effect; 1.3% of 86,000 active; P03372; in the data active = activity above about 200%;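 note: binding measured in presence of low estradiol as agonist stimulus; 0% = peptide alone without receptor and 100% = receptor with peptide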
# PLK1 kinase inh – PLK1 (human) kinase inhibition; recombinant PLK1 kinase, TR-FRET peptide phosphorylation; inhibition, % at 10 µM; 0.53% of 97,000 active; AID 619;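 active = inhibition of 50% or more in the single-concentration screen; inactive = inhibition below 50%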;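 note: 0% = DMSO max control and 100% = H-89 dihydrochloride min control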
# * hit, by the source's call; nt = no result given; + = active, no number; [ ] = another dose, or the depositor's remark. Only some compounds are listed: those with a hit (about 3.3% of all), similar ones and a draw of the others.
SMILES,ERa SRC1 inh,ERb SRC1 inh,Smad3 inh,Plk1 PBD FP,ERa SRC1 pot,PLK1 kinase inh
CCN(CCO)c1nc(SC)nc2c1sc1nc(-c3ccco3)c3c(c12)CCC3,nt,nt,nt,10.8,nt,-18.6
CC1CCCCN1C(=O)Cn1cc(/C=C2/C(=O)Nc3ccccc32)c2ccccc21 (stereo not given),-8.2,10.1,-1.1,-0.6,85.2,-4.7
CCc1ccc(C(=O)Cn2ncc(Cl)c(Cl)c2=O)cc1,2.7,52.0*,-4.1,-14.9,58.0,-9.0
C=CCn1c(=O)c2c(C)c(C)sc2n2c(Nc3ccccc3)nnc12,3.2,7.0,-4.9,19.0,112.7,-4.6
O=C(O)[C@H]([C@H]1NCCS1)N1Cc2ccccc2C1,nt,nt,12.4,nt,nt,nt
COc1ccc(C(=O)CSc2nnc(-c3ccc(S(=O)(=O)N4CCOCC4)cc3)o2)cc1,-5.8,18.1,-84.9,5.3,470.0*[fluorescence artefact?],4.6
CC(=O)[C@H]1[C@H](C#N)C[C@H]2[C@@H]3CC=C4C[C@@H](O)CC[C@]4(C)[C@H]3CC[C@@]21C,2.9,3.0,-5.6,nt,115.6,nt
CC(=O)[C@@]1(N=Nc2ccc(S(N)(=O)=O)cc2)CCOC1=O,nt,nt,52.1*,nt,nt,nt
Cc1cc(C)n(-c2ccc(C(=O)OCC(=O)c3ccc(Br)s3)cc2)n1,2.3,5.2,2.1,2.7,206.9*,-6.0
CCSc1nnc2c(n1)OC(c1ccc(C(=O)O)cc1)N(C(C)=O)c1ccccc1-2 (stereo not given),1.7,3.5,7.2,29.0,111.5,64.9*
C[C@H](CN(C)C)C(O)(c1ccccc1)c1ccccc1,nt,nt,13.9,nt,nt,nt
Cc1cc(C)n2nc(SCC(=O)N(C)Cc3ccccc3)nc2n1,2.2,-2.1,4.4,-7.3,134.4,-11.0
CN(N=O)c1ccc(/C=C/c2ccnc3ccccc23)cc1,nt,nt,25.5,nt,nt,nt
COc1ccc(OC)c(NC(=O)C2CCN(Cc3cnn(-c4ccccc4)c3-n3cccc3)CC2)c1,-3.8,-8.7,-4.7,-20.8,214.5*,-5.5
Cc1ccc(NC(=O)COC(=O)c2ccc3c(c2)NC(=O)C2CCCN32)cc1 (stereo not given),-1.3,4.3,-4.5,-3.1,110.7,-1.6
CC(C)CNC(=O)c1c(N)n(/N=C/c2ccccn2)c2nc3ccccc3nc12,69.2*,27.5,3.6,-1.3,228.2*[fluorescence artefact?],-8.2
O=C(NCCO)c1ccc(Cl)cc1,nt,nt,57.6*,nt,nt,nt
CC(C)CCSc1nc(N)c(C#N)cc1C#N,39.7,25.0,10.3,-14.8,391.2*[fluorescence artefact?],-1.6
N#Cc1c(N)nc(SC2CCCCC2=O)c(C#N)c1-c1ccco1 (stereo not given),3.7,-8.3,8.0,-1.0,216.8*[fluorescence artefact?],-3.5
Cc1nc2cc(-c3ccccc3)nn2c(C)c1CCC(=O)NCc1ccco1,79.8*[fluorescence artefact?],10.3,0.8,26.4,97.6,-0.8
CC1=C[N+](=O)c2ccccc2[N+]1=O,nt,nt,5.1,nt,nt,nt
CCC1(C)Cc2c(sc3nnn(Cc4ccccc4Cl)c(=O)c23)CO1 (stereo not given),nt,nt,nt,28.8,nt,-8.1
C(=Nc1cnc2ccccc2c1)c1ccc2ccccc2n1,nt,nt,-8.4,nt,nt,nt
Cn1c(=O)c2c(ncn2CCSS(=O)(=O)O)n(C)c1=O,nt,nt,12.7,nt,nt,nt
COc1ccc(-c2noc(CSc3nnc(Cc4ccccc4)n3-c3cccc(C)c3)n2)cc1OC,2.2,-1.1,3.7,22.7,+[fluorescence artefact?],-10.7
SMILES,ERa SRC1 inh,ERb SRC1 inh,Smad3 inh,Plk1 PBD FP,ERa SRC1 pot,PLK1 kinase inh
N=c1sc2ccccc2n1CCS (tested in a mixture with another compound),nt,nt,25.1,nt,nt,nt
COc1ccc(-c2cc(C(=O)Nc3cccc(C(C)=O)c3)no2)cc1,16.1,9.7,-0.6,31.9,228.3*[fluorescence artefact?],-14.1
O=C(Nc1ccccc1)c1ccc(S(=O)(=O)N2CCCCC2)cc1,nt,nt,nt,19.3,nt,-2.5
COc1ccc(-c2nnc(SCC(=O)NCc3ccco3)o2)cc1,22.2,20.3,9.1,-23.4,68.8,-11.3
CCN(CC(=O)Nc1cc(C)nn1-c1nc(C)cc(C)n1)Cc1ccccc1,-5.7,-12.3,-3.6,3.9,98.9,0.0
Cc1ccc(-c2nc3nc4ccccc4nc3n2Cc2ccco2)cc1,0.0,7.9,64.3*,nt,114.5,nt
Cc1cc(=O)n2nc(-c3ccc(C(F)(F)F)cc3)sc2n1,4.5,-5.6,3.7,-2.4,106.6,-10.3
NC(=O)c1ccsc1NC(=O)COC(=O)Cc1ccsc1,54.8*[fluorescence artefact?],59.6*,2.6,-3.9,70.6,-8.6
Cn1c(=O)[nH]c(=O)c2c1nc1n2CCN1Cc1ccccc1,nt,nt,nt,26.4,nt,-2.9
CC1CCCC(n2c(=S)[nH]c3ccccc3c2=O)C1C (stereo not given),-6.6,-12.1,-9.6,-12.3,163.4,0.7
COc1ccc(-c2nc3c(c(=O)[nH]c(=O)n3Cc3ccccc3)n2C)cc1,35.2,40.7,16.6,-7.1,269.8*[fluorescence artefact?],-45.1
